# From a collection of fitness landscapes (doi:10.1016/j.celrep.2020.107928)
# Whole data set: some 81,000 sequences, median “one-hybrid fitness for binding NBS DNA” near -0.1, cut for the highest 2% near 0.36. Many of the other results were omitted from the sample, so the highest values are more common in it than they were.
# B1: Caulobacter ParB omega fusion; a variant is named by its letters at X, in order, B8GW30 (parent)
# chain: MESVVVGEPGMSEGRRGLGRGLSALLGEVDAAPAQAPGEQLGGSREAPIEILQRNPDQPRRTFREEDLEDLSNSIREKGVLQPILVRPSPDTAGEYQIVAGERAWRAAQRAGLKTVPIMVRELDDLAVLEIGIIENVQRADLNVLEEALSYKVLMEKFERTQENIAQTIGKSXSHVANXMRLLXLPDEVQSYLVSGELTAXHARAIAAAADPVALAKQIIEGGLSVRETEALARKAPNLSAGKSKGGRPPRVKDTDTQALESDLSSVLGLDVSIDHRGSTGTLTITYATLEQLDDLCNRLTRGI
# Variants of: B1
# Test: one-hybrid fitness for binding NBS DNA (the Noc-binding site; scaled: cognate 1, non-cognate 0); higher = stronger binding
# Settings: with NBS DNA site
# Summary of the method: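 Bacterial one-hybrid selection in E. coli USO rpoZ- hisB- pyrF- with a HIS3 reporter carrying the site 19 bp from the promoter, screening Caulobacter ParB libraries with four specificity codons randomised (NNS). Cells grew 48 hours at 37°C on M9-minus-histidine plus 0.1 mM IPTG and 5 mM 3-AT. Plasmids before and after selection were Illumina-sequenced, three replicate libraries pooled, and variants under 10 reads dropped. Fitness is the log change in variant-to-wild-type read ratio, rescaled to cognate 1, non-cognate 0.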
row,Variant,one-hybrid fitness for binding NBS DNA
1,PRNE,≤ 0.2
2,MSCY,≤ 0.2
3,IKIS,≤ 0.2
4,QDWF,≤ 0.2
5,TRTG,≤ 0.2
6,QQGA,0.388
7,QQCA,0.291
8,QQFA,0.201
9,QQYA,0.303
10,QQRA,0.606
11,QQWA,0.212
12,RKVR,0.478
13,RCVR,0.349
14,RKKF,≤ 0.2
15,RKKM,0.269
16,RPVR,0.204
17,RKKR,0.768
18,TEPD,≤ 0.2
19,QDCL,≤ 0.2
20,PRVR,≤ 0.2
21,TRKS,0.437
22,YCKR,≤ 0.2
23,YRKR,0.377
24,HRKR,0.395

row,Variant,one-hybrid fitness for binding NBS DNA
1,PRKR,0.4
2,HRVR,≤ 0.2
3,TRVS,≤ 0.2
4,HRYR,≤ 0.2
5,PCKR,0.205
6,TRKP,≤ 0.2
7,YRVR,≤ 0.2
8,GNLD,≤ 0.2
9,ICLR,≤ 0.2
10,DVLD,≤ 0.2
11,AEAG,≤ 0.2
12,IGGG,≤ 0.2
13,AHLT,≤ 0.2
14,TRVR,0.215
15,ARYR,≤ 0.2
16,ARKR,0.364
17,TRKN,0.212
18,ARVR,≤ 0.2
19,TRKR,0.799
20,KFSD,≤ 0.2
21,ETGL,≤ 0.2
22,QTPN,≤ 0.2
23,QTPR,0.42
24,QSPR,0.27

row,Variant,one-hybrid fitness for binding NBS DNA
1,QTIR,0.499
2,QTIN,≤ 0.2
3,QTID,≤ 0.2
4,QTPD,≤ 0.2
5,QCPR,0.37
6,QPPR,≤ 0.2
7,FWRC,≤ 0.2
8,SYKP,≤ 0.2
9,HILC,≤ 0.2
10,CLQI,≤ 0.2
11,NVRS,≤ 0.2
12,IVEG,≤ 0.2
13,QSRG,0.319
14,QSQG,≤ 0.2
15,QPGG,≤ 0.2
16,QRGG,0.367
17,QCQG,≤ 0.2
18,QPRG,≤ 0.2
19,QCGG,≤ 0.2
20,QRAG,0.37
21,QRQG,0.366
22,QCRG,0.451
23,QCAG,≤ 0.2
24,QRFG,0.249

row,Variant,one-hybrid fitness for binding NBS DNA
1,PYIE,≤ 0.2
2,ACCM,≤ 0.2
3,VPMR,≤ 0.2
4,STTV,≤ 0.2
5,THKV,≤ 0.2
6,IMSF,≤ 0.2
7,GCVM,≤ 0.2
8,QTYG,≤ 0.2
9,QRNG,0.381
10,QRRG,0.483
11,QMRG,0.391
12,QRDG,≤ 0.2
13,QRYG,0.312
14,QTRG,0.496
15,QMDG,≤ 0.2
16,QRIG,≤ 0.2
17,QTDG,≤ 0.2
18,QMYG,≤ 0.2
19,QCNG,≤ 0.2
20,AHGY,≤ 0.2
21,VSQE,≤ 0.2
22,EAKN,≤ 0.2
23,LLTW,≤ 0.2
24,AKGR,≤ 0.2

row,Variant,one-hybrid fitness for binding NBS DNA
1,QLFF,≤ 0.2
2,YHKT,≤ 0.2
3,GRAV,≤ 0.2
4,LTWN,≤ 0.2
5,RRFM,0.266
6,RRAH,0.406
7,RRFS,0.666
8,RSFS,0.252
9,RCFS,0.411
10,RRFD,≤ 0.2
11,RPFS,≤ 0.2
12,RRFN,0.23
13,RRAN,0.282
14,RRFH,0.389
15,RRAD,≤ 0.2
16,RRFP,≤ 0.2
17,LARA,≤ 0.2
18,ELER,≤ 0.2
19,PWIR,≤ 0.2
20,MRID,≤ 0.2
21,CPAI,≤ 0.2
22,RRAS,0.655
23,RRAP,≤ 0.2
24,RRAK,0.254

row,Variant,one-hybrid fitness for binding NBS DNA
1,RISR,0.386
2,RILR,0.27
3,RIPR,≤ 0.2
4,RIHH,≤ 0.2
5,RIHP,≤ 0.2
6,RIHR,0.477
7,RIQH,≤ 0.2
8,RISN,≤ 0.2
9,RIQR,0.38
10,RIQD,≤ 0.2
11,RISD,≤ 0.2
12,RIYR,0.377
13,PALM,≤ 0.2
14,HPME,≤ 0.2
15,PIEV,≤ 0.2
16,KSHW,≤ 0.2
17,VSAN,≤ 0.2
18,EYDR,≤ 0.2
19,AMER,≤ 0.2
20,ITVP,≤ 0.2
21,GPTF,≤ 0.2
22,TCYM,≤ 0.2
23,RGSS,≤ 0.2
24,WTNW,≤ 0.2

row,Variant,one-hybrid fitness for binding NBS DNA
1,HPYT,≤ 0.2
2,GAIA,≤ 0.2
3,RIRH,0.333
4,RIGD,≤ 0.2
5,RIGR,0.441
6,RIWR,0.367
7,RIGH,≤ 0.2
8,RIWN,≤ 0.2
9,RIRR,0.638
10,RIWM,≤ 0.2
11,RIIR,≤ 0.2
12,ISCL,≤ 0.2
13,YPMG,≤ 0.2
14,GWYC,≤ 0.2
15,RPAE,≤ 0.2
16,HFNL,≤ 0.2
17,RVYR,0.359
18,RVQH,≤ 0.2
19,RVRR,0.626
20,RVAR,0.396
21,RVWR,0.248
22,RVFR,0.34
23,RVQS,0.357
24,RVQR,0.415

row,Variant,one-hybrid fitness for binding NBS DNA
1,RVAH,≤ 0.2
2,TANR,≤ 0.2
3,ERVW,≤ 0.2
4,TLWC,≤ 0.2
5,KAYA,≤ 0.2
6,QKKN,0.42
7,QKVQ,0.268
8,QKVH,≤ 0.2
9,QKKG,0.332
10,QKKS,0.662
11,QKHQ,≤ 0.2
12,QKKI,0.337
13,QKKD,0.211
14,QKKH,0.619
15,QKKP,0.26
16,QKKQ,0.384
17,QKKE,0.283
18,FAHG,≤ 0.2
19,SLHE,≤ 0.2
20,RHIK,≤ 0.2
21,GTLP,≤ 0.2
22,PPRN,≤ 0.2
23,SIAA,≤ 0.2
24,YQPS,≤ 0.2

row,Variant,one-hybrid fitness for binding NBS DNA
1,KTAW,≤ 0.2
2,CMYT,≤ 0.2
3,DGST,≤ 0.2
4,AMAP,≤ 0.2
5,QKQD,≤ 0.2
6,QKPS,≤ 0.2
7,QKRG,0.335
8,QKNP,≤ 0.2
9,QKYS,0.43
10,QKDS,0.332
11,QKQS,0.458
12,QKQP,≤ 0.2
13,QKNS,0.539
14,QKIS,0.278
15,QKYN,≤ 0.2
16,QKRN,0.37
17,DCTY,≤ 0.2
18,IHHC,≤ 0.2
19,WGKE,≤ 0.2
20,WAWT,≤ 0.2
21,MWRS,≤ 0.2
22,MATS,≤ 0.2
23,CSVV,≤ 0.2
24,GFNG,≤ 0.2

row,Variant,one-hybrid fitness for binding NBS DNA
1,QKCS,0.419
2,GKLS,≤ 0.2
3,QKCH,≤ 0.2
4,QKAP,≤ 0.2
5,GKLD,≤ 0.2
6,QKHH,0.205
7,QKAN,≤ 0.2
8,QKCN,≤ 0.2
9,QKHS,0.494
10,QKHD,≤ 0.2
11,GKLH,0.366
12,QKAS,0.498
13,SLNQ,≤ 0.2
14,VERV,≤ 0.2
15,NEQT,≤ 0.2
16,RMDV,≤ 0.2
17,RYAC,≤ 0.2
18,YPLD,≤ 0.2
19,IQMR,≤ 0.2
20,QKRH,0.579
21,QKRD,0.268
22,QKRF,0.258
23,QKLH,0.246
24,QKSH,0.241

row,Variant,one-hybrid fitness for binding NBS DNA
1,GWLI,0.404
2,QKLS,0.392
3,QKLD,≤ 0.2
4,QKSP,≤ 0.2
5,GWLS,≤ 0.2
6,QKSS,0.449
7,GWLP,≤ 0.2
8,YTAV,≤ 0.2
9,HGTI,≤ 0.2
10,VPLE,≤ 0.2
11,AYGD,≤ 0.2
12,RKKE,≤ 0.2
13,KHKY,≤ 0.2
14,QKRP,0.261
15,QKGD,≤ 0.2
16,QKGS,0.465
17,QKRI,0.301
18,QKNH,0.286
19,QKGH,0.228
20,QKDD,≤ 0.2
21,QKDH,0.521
22,QKRS,0.677
23,MPKT,≤ 0.2
24,RGWG,≤ 0.2

row,Variant,one-hybrid fitness for binding NBS DNA
1,DTNG,≤ 0.2
2,IIGR,≤ 0.2
3,VAWT,≤ 0.2
4,RYSG,≤ 0.2
5,RYQD,≤ 0.2
6,RYRS,0.572
7,RYRN,≤ 0.2
8,RYQS,0.386
9,RYST,0.452
10,RYSS,0.437
11,RYSN,≤ 0.2
12,RYRD,≤ 0.2
13,RYSH,≤ 0.2
14,RYQH,≤ 0.2
15,RYSC,≤ 0.2
16,MMDT,≤ 0.2
17,HANR,≤ 0.2
18,IMHC,≤ 0.2
19,VAPN,≤ 0.2
20,GWLG,≤ 0.2
21,KQKS,≤ 0.2
22,FLVG,≤ 0.2
23,LDND,≤ 0.2
24,SIIL,≤ 0.2

row,Variant,one-hybrid fitness for binding NBS DNA
1,AHHA,≤ 0.2
2,SHVW,≤ 0.2
3,CFRT,≤ 0.2
4,RYCH,≤ 0.2
5,RYWS,≤ 0.2
6,RYYS,0.371
7,RYCP,≤ 0.2
8,RYCS,0.395
9,RYHS,0.441
10,RYDS,≤ 0.2
11,RYND,≤ 0.2
12,RYHN,≤ 0.2
13,RYNS,0.497
14,RYHD,≤ 0.2
15,RYIS,≤ 0.2
16,EYQC,≤ 0.2
17,RKSA,0.284
18,PEMV,≤ 0.2
